Test results published in the supplement of paper PMC12636033.
± gives the standard deviation of the averaged measurements. The full ranking holds about 33,000 sequences; the median of “E-score (rank enrichment, -0.5 to 0.5)” is about -0.0068, and the highest 2% start at about 0.24. The full list was thinned out, with the highest values kept by preference.

system: muMax20 (Max(13-93) K31hArg/K57hArg, M65Nle); assay: PBM 8-mer E-score (E-score (rank enrichment, -0.5 to 0.5)); higher = stronger preferential binding
Method: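 Protein binding microarray (universal PBM chip covering all 10-mers in fixed probe flanks) with chemically synthesized human Max(13-93) bHLH-LZ analogs (not full-length Max) bearing noncanonical residues (hArg, Tha, Aib, Nle at 65) and aromatic Cys staples. Read-out per 8-mer (and its reverse complement): E-score (rank-based enrichment, -0.5 to 0.5) and Z-score of median probe intensity.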

In order of rising “PBM 8-mer E-score” value:
1. ACCGGAGC  -0.286 ± 0.0054
2. CGGTCCAG  -0.279 ± 0.069
3. CTGGTCTC  -0.256 ± 0.045
4. ATAGCTGG  -0.243 ± 0.062
5. GCCTCAGA  -0.218 ± 0.018
6. CGTCTGGC  -0.194 ± 0.022
7. CCTCAGTA  -0.184 ± 0.019
8. CTACTCGC  -0.176 ± 0.076
9. CAAGCTGA  -0.175 ± 0.11
10. CCACTGAC  -0.169 ± 0.032
11. AATGGATC  -0.167 ± 0.0063
12. CGGAGCAC  -0.157 ± 0.021
13. GTCCAGGA  -0.157 ± 0.032
14. CTCGCCTC  -0.157 ± 0.053
15. CTGCTGCC  -0.156 ± 0.007
16. ACGATGCC  -0.151 ± 0.016
17. CTGTAGGC  -0.151 ± 0.011
18. ACGCTAAG  -0.149 ± 0.038
19. ATCGCGGG  -0.145 ± 0.056
20. GAACCTCC  -0.133 ± 0.0052
21. ATCGTCGA  -0.133 ± 0.025
22. CCGTGCAG  -0.128 ± 0.047
23. CGCGCTCA  -0.127 ± 0.012
24. CAGATCTG  -0.123 ± 0.089
25. CGTCTCGC  -0.117 ± 0.017
26. AATCACAG  -0.113 ± 0.046
27. GACCGTGC  -0.11 ± 0.054
28. CAAGCTCG  -0.109 ± 0.086
29. ATCTTGGC  -0.108 ± 0.011
30. AGGCGACA  -0.105 ± 0.11
31. AGCCTCAA  -0.0979 ± 0.089
32. CGACAAGA  -0.0978 ± 0.12
33. CAGCGGCG  -0.0966 ± 0.073
34. ATGAGACC  -0.0938 ± 0.12
35. CCACCAAG  -0.0933 ± 0.014
36. GATCCAAC  -0.0916 ± 0.056
37. CTAGCCAG  -0.0885 ± 0.015
38. GGGCCACA  -0.0874 ± 0.078
39. CCAGTCCA  -0.0788 ± 0.061
40. CGTCCTGC  -0.0779 ± 0.08
41. GCTCCACA  -0.0777 ± 0.035
42. GAACGGGC  -0.0738 ± 0.11
43. CTGTCCTC  -0.0695 ± 0.18
44. CGATGCAG  -0.0636 ± 0.022
45. GCGAACCC  -0.0615 ± 0.025
46. CAGCCTGA  -0.0558 ± 0.092
47. CCATGTTC  -0.0553 ± 0.12
48. CCGTGCTA  -0.0534 ± 0.02
49. CAATCGCG  -0.0427 ± 0.086
50. GCGCTACA  -0.0407 ± 0.037
51. CCGTGCAA  -0.0343 ± 0.018
52. AGGGCAAA  -0.0293 ± 0.034
53. CGCACCAG  -0.0279 ± 0.043
54. AGATGTGC  -0.0232 ± 0.13
55. AGGTTTAG  -0.0204 ± 0.08
56. AATTGCTC  -0.0189 ± 0.0015
57. ATTGGATA  -0.0183 ± 0.031
58. ACTAGATC  -0.0146 ± 0.044
59. AACGGAGT  -0.013 ± 0.052
60. CGATGTGA  -0.012 ± 0.0036
61. CGGCGGAA  -0.0106 ± 0.03
62. AGATGTGG  -0.0064 ± 0.024
63. AATCACGA  0.00734 ± 0.13
64. AGGCACAA  0.00764 ± 0.053
65. CGAAAATA  0.00928 ± 0.085
66. ATCTGACC  0.00987 ± 0.008
67. AGGTGCAT  0.0164 ± 0.091
68. AACATACC  0.0171 ± 0.02
69. AAAGCTGG  0.0179 ± 0.046
70. AGCTCGTG  0.0196 ± 0.019
71. AATAATCC  0.0218 ± 0.0033
72. ACTGCAAA  0.0247 ± 0.1
73. AAGACCCT  0.0269 ± 0.086
74. GGTGCAAA  0.0271 ± 0.074
75. AACGAACG  0.0291 ± 0.073
76. CCGTGCAC  0.0347 ± 0.013
77. CCATAGTA  0.0366 ± 0.064
78. TCGTGCAA  0.0413 ± 0.0064
79. GAAATCAA  0.0452 ± 0.11
80. ACTGTCTA  0.0515 ± 0.052
81. AAGTGTGA  0.0524 ± 0.053
82. AACATACT  0.0528 ± 0.0084
83. CTATGCCA  0.0539 ± 0.12
84. GACACGAC  0.0582 ± 0.097
85. GTGGGCAA  0.0632 ± 0.065
86. AAAAATAA  0.0636 ± 0.065
87. CAAGCATA  0.064995 ± 4.9e-05
88. ATATGCCG  0.0671 ± 0.1
89. ACATGTCA  0.0739 ± 0.079
90. ACTTCGGG  0.0794 ± 0.099
91. GTGTCTAA  0.0915 ± 0.069
92. GGTAATAA  0.0931 ± 0.008
93. AAAATCAA  0.0939 ± 0.085
94. ACATAGTA  0.0946 ± 0.04
95. CACATACG  0.0977 ± 0.026
96. AAAGCATT  0.1 ± 0.0071
97. CCTAATAA  0.103 ± 0.096
98. CTATAGTA  0.109 ± 0.0064
99. TAAGCATA  0.11 ± 0.096
100. AATAAGGG  0.11 ± 0.12
101. AGATGTGA  0.11 ± 0.04
102. CACATACA  0.112 ± 0.072
103. TCGCTACA  0.115 ± 0.042
104. GTCATACA  0.118 ± 0.021
105. ATAATGAC  0.122 ± 0.01
106. GACAACAA  0.125 ± 0.046
107. AAGTGCAT  0.132 ± 0.029
108. ACATGTCC  0.132 ± 0.091
109. CAAGCATG  0.134 ± 0.038
110. GCGTGCTA  0.138 ± 0.033
111. AAATGTGG  0.139 ± 0.016
112. ACCATACA  0.144 ± 0.051
113. TAGTGTGA  0.15 ± 0.12
114. AATACTAA  0.158 ± 0.052
115. AATAATAC  0.16 ± 0.018
116. ATGGATAA  0.163 ± 0.05
117. GATAATAA  0.164 ± 0.034
118. GACATACA  0.167 ± 0.11
119. AACATAAA  0.168 ± 0.035
120. AATCACAA  0.172 ± 0.028
121. CTATGTGC  0.175 ± 0.034
122. ATCATACG  0.184 ± 0.071
123. TGTAATAA  0.189 ± 0.076
124. TAAAAGTA  0.189 ± 0.074
125. ACTAATAG  0.191 ± 0.025
126. AATCACGC  0.196 ± 0.096
127. CTAGTAAC  0.196 ± 0.0053
128. AATACTAC  0.197 ± 0.038
129. ACTAATAT  0.199 ± 0.0057
130. GATAATAC  0.204 ± 0.073
131. ACGTGCCG  0.207 ± 0.098
132. GCGTGCAC  0.208 ± 0.024
133. CATAATAA  0.216 ± 0.021
134. CACATAAA  0.2193 ± 0.00038
135. ACTAATAA  0.222 ± 0.015
136. GTATAGTA  0.227 ± 0.0046
137. AGTAATAG  0.227 ± 0.078
138. CATAATAG  0.229 ± 0.017
139. TCTAATAA  0.236 ± 0.032
140. GCATGTGA  0.236 ± 0.11
141. TACATAAA  0.239 ± 0.025
142. CAGTGTGA  0.2398 ± 0.0018
143. AATCACAT  0.242 ± 0.066
144. ATATGCCA  0.242 ± 0.062
145. AATAATAT  0.244 ± 0.011
146. AAAGCATA  0.249 ± 0.045
147. AAAGCATG  0.25 ± 0.063
148. ACGTGCAA  0.251 ± 0.095
149. AACATACA  0.252 ± 0.0071
150. ACGTGCAG  0.252 ± 0.00027
151. ACGCTACA  0.255 ± 0.047
152. TACATACA  0.26 ± 0.025
153. CATAATAC  0.26 ± 0.066
154. TAAATCAA  0.261 ± 0.01
155. AATAATAG  0.263 ± 0.024
156. AATACTAT  0.265 ± 0.077
157. CCATGTGC  0.265 ± 0.12
158. ACATGTGC  0.265 ± 0.089
159. CCATGTGA  0.268 ± 0.088
160. AGTAATAA  0.271 ± 0.0094
161. AAAGCTGA  0.275 ± 0.086
162. GCATAGTA  0.277 ± 0.041
163. AATAATAA  0.277 ± 0.011
164. AACATACG  0.278 ± 0.03
165. ACGTGCTA  0.278 ± 0.041
166. ATCATACA  0.28 ± 0.069
167. ATATAGTA  0.281 ± 0.048
168. ACATGTGA  0.313 ± 0.063
169. TATAATAA  0.315 ± 0.015
170. ACGTGCAT  0.33 ± 0.053
171. ACGTGCAC  0.334 ± 0.11
172. ACATGTGG  0.335 ± 0.035
173. AATCACGT  0.385 ± 0.046
